# Measured values: PubChem BioAssay
# Experiment: MRP1 drug-resistance reversers in H69AR cells – cell-based, doxorubicin co-treatment, pilot screen (AID 601)
# Settings: H69AR cells, CellTiter-Glo, 72 h; compound alone cytotoxicity; at 10 µM
row,SMILES,viability [%]
1,CCCc1cc(C(=O)Nc2ccccc2SC)no1,81.1
2,Cc1ccc(C(=O)OCC(=O)Nc2ccc3c(c2)OCO3)o1,97.3
3,COC(=O)C(C#N)C(=C1C(=O)CC(C)(C)CC1=O)c1ccc(O)cc1 (stereo not drawn),92
4,COC(=O)c1cc(OC)c(OC)cc1NC(=O)c1ccc(Br)o1,87.6
5,COc1cccc(NC(=O)CSc2nnc(Cc3cccn3C)n2-c2ccc(F)cc2)c1,78.2
6,CCOc1ccc(N(CC(=O)OC)S(=O)(=O)c2ccc(OC)c(OC)c2)cc1,106
7,COC(=O)C1=C(C)NC(C)=C(C(=O)OC)C1C1CC=CCC1 (stereo not drawn),100
8,CCCCCn1c(=O)[nH]c2cc(C(=O)NCCN3CCOCC3)ccc2c1=O,105
9,COc1ccccc1OCC(=O)N1CCN(c2ccccc2OC)CC1,104
10,COc1cccc(-c2nc(CS(=O)(=O)CC(=O)N3CCN(c4ccccn4)CC3)c(C)o2)c1,90.9
11,CC1C(=O)C(C)C(c2cccs2)NC1c1cccs1 (stereo not drawn),104
12,COc1ccc(N2C(=O)CCC(C(=O)N3CCCCC3)C2c2ccc(OC)c(OC)c2)cc1 (stereo not drawn),95.4
13,COc1cccc(NC(=O)c2nc3nc(C)cc(C(F)F)n3n2)c1,84
14,O=C(NCCN1CCOCC1)c1ccc2c(c1)N(Cc1ccccc1F)C(=O)CS2,92.6
15,CCn1cc(C(=O)NCc2ccccc2OC)c(=O)c2cc(S(=O)(=O)N(C)C)ccc21,77.6
16,CC1Cn2c(nnc2-c2ccc(F)cc2)S1 (stereo not drawn),93.7
17,COc1ccc(NC(=O)CN(c2ccc(C(C)C)cc2)S(=O)(=O)c2c(C)noc2C)cc1OC,84.9
18,Cc1cc(C)c(C(=O)Nc2ccc(S(=O)(=O)Nc3onc(C)c3C)cc2)c(C)c1,93.4
